The values below come from PubChem BioAssay (NCI).

About 83,000 compounds went through this panel and 20% of them were active in at least one assay; those are over-represented in the sample as a whole.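 Activity criterion: percent growth below 10, measured after cells in 96-well plates were exposed to a single compound concentration for 48 hours.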 Values without a mark were called inactive. Activity calls are given as the source filed them.

Among the test systems are T-47D breast; BT-549 breast; MDA-MB-435 melanoma; SW-620 colon; MCF7 breast; HCT-116 colon; HCC-2998 colon; KM12 colon; MDA-MB-468 breast.
What all share (assay): NCI-60 one-dose screen, 48 h (100 = growth as untreated, 0 = no growth, -100 = all killed)
Common to all, as to conditions: 10 µM unless noted

`COc1ccc2[nH]c(O)c(N=Nc3nc(-c4ccc(Br)cc4)cs3)c2c1`: the growth in the assay with T-47D breast is -27.2% (active); in the assay on BT-549 breast, 35%; in the assay with MDA-MB-435 melanoma it was 50.3%; in the assay on SW-620 colon it was 4.99% (active); in the assay on MCF7 breast, -16.4% (active); with HCT-116 colon it was -63.1% (active). Besides, the growth is 51.4% in the assay on HCC-2998 colon, 55.6% in the assay on KM12 colon and -7.45% (active) with MDA-MB-468 breast.

Consider `CC[C@@]12CC(C(=O)OC)=C3Nc4cc5c(cc4[C@@]34CCN(C[C@H]3O[C@H]31)[C@@H]24)[C@@H]1[C@H](O5)[C@@H](O)[C@@]2(CC)CC(C(=O)OC)=C3Nc4cc(O)ccc4[C@@]34CCN1[C@@H]24`, for which the growth was -37.5% (active) in the assay with T-47D breast; -87.6% (active) in the assay on BT-549 breast; -54.3% (active) in the assay on MDA-MB-435 melanoma; -71.1% (active) in the assay with SW-620 colon; -56.8% (active) in the assay on MCF7 breast; -50.4% (active) in the assay on HCT-116 colon. Moreover, the growth with HCC-2998 colon is -85.4% (active); in the assay on KM12 colon, -46.6% (active); in the assay with MDA-MB-468 breast, -78.5% (active).

For `O=C(/C=C1\C(=O)N(Cc2ccccc2)c2ccccc21)c1cc2ccccc2oc1=O`, the growth is 40.3% with T-47D breast; 97.1% with BT-549 breast; 107% with MDA-MB-435 melanoma; 24.2% in the assay on SW-620 colon; 29.8% in the assay with MCF7 breast; 82.9% in the assay on HCT-116 colon. The growth in the assay on HCC-2998 colon is 113%; with KM12 colon, 91.2%; in the assay on MDA-MB-468 breast, 29.6%.

With `O=C1Nc2ccc(F)cc2/C1=C/C(=O)c1cc2ccccc2oc1=O`, the growth is 93.4% with T-47D breast; 116% in the assay on BT-549 breast; 103% in the assay on MDA-MB-435 melanoma; 20.9% with SW-620 colon; 69.4% with MCF7 breast; 88.7% in the assay on HCT-116 colon. Further, the results for the growth with HCC-2998 colon, in the assay with KM12 colon and with MDA-MB-468 breast were 121%, 101% and 22.3%, respectively.

On to `COc1cc(CNC(=O)C[C@H](C)CCC=C(C)C)ccc1OCc1cn(-c2ccc(Cl)cc2Cl)nn1`, for which the growth in the assay with T-47D breast is 60.2%; in the assay with BT-549 breast, 83.7%; in the assay with MDA-MB-435 melanoma it was 98.2%; with SW-620 colon, 89.3%; in the assay with MCF7 breast, 67.5%; with HCT-116 colon it was 53.1%. For the same molecule, the growth is 92.5% in the assay on HCC-2998 colon, 93.1% with KM12 colon and 50.4% in the assay on MDA-MB-468 breast.

As for `COc1cncc(-c2ccc3ncnc(N4CCc5ccc(Cl)cc54)c3c2)c1`, the growth in the assay with T-47D breast was 14.1%; in the assay on BT-549 breast it was -72.1% (active); in the assay on MDA-MB-435 melanoma, 53.6%; in the assay with SW-620 colon it was 60.7%; in the assay with MCF7 breast, -1.93% (active); in the assay on HCT-116 colon, -58% (active). The growth with HCC-2998 colon is 16.9%; with KM12 colon, 21.5%; with MDA-MB-468 breast, -67.4% (active).

As to `COc1cc(CNC(=O)[C@]23CCC(C)(C)CC2C2=CCC4[C@@]5(C)CCC(OC(C)=O)C(C)(C)C5CC[C@@]4(C)[C@]2(C)CC3)ccc1OCc1cn(-c2ccc(Cl)cc2Cl)nn1` (stereo partly specified), the growth was 85.1% with T-47D breast; 118% in the assay on BT-549 breast; 105% in the assay on MDA-MB-435 melanoma; 106% in the assay with SW-620 colon; 86.5% with MCF7 breast; 98.2% with HCT-116 colon. Also, the results for the growth in the assay on HCC-2998 colon, in the assay on KM12 colon and with MDA-MB-468 breast were 122%, 101% and 112%, respectively.

`COc1ccc(-c2nc3ccccc3n2CC(=O)N=Nc2c(O)[nH]c3ccc(OC)cc23)cc1`: the growth with T-47D breast is -72.5% (active); with BT-549 breast it was 20.5%; with MDA-MB-435 melanoma, 26.3%; in the assay on SW-620 colon it was 48.6%; with MCF7 breast, 58.1%; in the assay with HCT-116 colon, 1.32% (active). In addition, the growth with HCC-2998 colon was 114%; in the assay with KM12 colon, 85%; in the assay on MDA-MB-468 breast, 52.4%.

Regarding `CCOc1ccc(-c2cc(-c3cc(C(C)C)c(O)cc3C)nn2-c2ccc(S(N)(=O)=O)cc2)cc1`, the growth in the assay with T-47D breast is 18.4%; in the assay on BT-549 breast, 3.59% (active); in the assay with MDA-MB-435 melanoma, -43.6% (active); with SW-620 colon, 33.3%; with MCF7 breast, 12%; with HCT-116 colon, 24%. Further, the growth is 4.6% (active) in the assay with HCC-2998 colon, 7.96% (active) in the assay with KM12 colon and -16.5% (active) in the assay with MDA-MB-468 breast.

Turning to `CN1CCN(c2ccc3c4c(cccc24)C(=O)N(c2cccc(-c4nn(-c5ccccc5)cc4-c4nc5ccccc5s4)c2)C3=O)CC1`, the growth with T-47D breast is 109%; in the assay with BT-549 breast, 97.1%; in the assay with MDA-MB-435 melanoma, 95.1%; in the assay on SW-620 colon it was 93%; in the assay with MCF7 breast, 5.13% (active); in the assay on HCT-116 colon it was 79%. Also, the growth with HCC-2998 colon was 79.2%; in the assay with KM12 colon, 73.5%; in the assay with MDA-MB-468 breast, 94.1%.

For `N#C/C(=C/c1ccc(Cl)cc1)c1nnc(NC(=O)c2ccc(-n3c(=O)[nH]c4ccccc4c3=O)cc2)s1`, the growth with T-47D breast is 64.2%; in the assay with BT-549 breast, 40%; in the assay on MDA-MB-435 melanoma it was 84.7%; in the assay on SW-620 colon, 73.8%; in the assay with MCF7 breast it was 38%; in the assay with HCT-116 colon it was 46.4%. The growth is 23.5% with HCC-2998 colon, 23.6% in the assay with KM12 colon and 34.9% in the assay on MDA-MB-468 breast.

Consider `Cc1cc(C)c2[nH]c(=O)c(C(c3nnnn3Cc3ccc4c(c3)OCO4)N3CCN(C)CC3)cc2c1` (stereo unspecified), for which the growth with T-47D breast was 112%; in the assay with BT-549 breast it was 106%; in the assay with MDA-MB-435 melanoma, 106%; with SW-620 colon, 110%; with MCF7 breast it was 101%; with HCT-116 colon it was 105%. The growth in the assay with HCC-2998 colon was 121%; in the assay with KM12 colon, 105%; with MDA-MB-468 breast it was 113%.

`O=C(Cn1c(/C=C/c2ccc([N+](=O)[O-])cc2)nc2ccccc2c1=O)Nc1ccccc1`: the growth in the assay on T-47D breast is 79.9%; in the assay with BT-549 breast, 63.1%; in the assay on MDA-MB-435 melanoma, 91%; in the assay with SW-620 colon, 83.6%; with MCF7 breast it was 78.5%; in the assay on HCT-116 colon, 61.2%. In addition, the growth is 79.8% with HCC-2998 colon, 77.3% in the assay with KM12 colon and 45.4% with MDA-MB-468 breast.

On to `CN1CCN(C(=O)Oc2cc3c(c4ccccc24)[C@H](CCl)CN3C(=O)c2cc3cc(OCCCN4CCC4)ccc3[nH]2)[C@@H]2CSSC[C@H]21`, for which the growth with T-47D breast is -5.44% (active); in the assay on BT-549 breast, -49.8% (active); in the assay on MDA-MB-435 melanoma, -36.2% (active); in the assay on SW-620 colon, 4.87% (active); with MCF7 breast, -63.4% (active); in the assay on HCT-116 colon, 1.54% (active). Besides, the growth in the assay with HCC-2998 colon is -83.3% (active); in the assay on KM12 colon, -40.5% (active); with MDA-MB-468 breast, -72.1% (active).
